From PubChem BioAssay (EPA / NIEHS)
Results filed as inconclusive are left out. Calls of active or inactive are those of the source. Rule for the calls: active = hit-call score of the fitted dose curve at least 0.9, where 1 is the maximum; inconclusive = response in the unintended direction; inactive = score below 0.9.

molecular target: Retinoic acid receptor RXR-alpha (Homo sapiens) (UniProt P19793); assay: ATG_RXRa_TRANS: Attagene TRANS-FACTORIAL HepG2 Assay for human Retinoid X Receptor alpha (RXRa) (AID 2283012)
Sequence (P19793 whole entry, looked up, the tested form may be a part): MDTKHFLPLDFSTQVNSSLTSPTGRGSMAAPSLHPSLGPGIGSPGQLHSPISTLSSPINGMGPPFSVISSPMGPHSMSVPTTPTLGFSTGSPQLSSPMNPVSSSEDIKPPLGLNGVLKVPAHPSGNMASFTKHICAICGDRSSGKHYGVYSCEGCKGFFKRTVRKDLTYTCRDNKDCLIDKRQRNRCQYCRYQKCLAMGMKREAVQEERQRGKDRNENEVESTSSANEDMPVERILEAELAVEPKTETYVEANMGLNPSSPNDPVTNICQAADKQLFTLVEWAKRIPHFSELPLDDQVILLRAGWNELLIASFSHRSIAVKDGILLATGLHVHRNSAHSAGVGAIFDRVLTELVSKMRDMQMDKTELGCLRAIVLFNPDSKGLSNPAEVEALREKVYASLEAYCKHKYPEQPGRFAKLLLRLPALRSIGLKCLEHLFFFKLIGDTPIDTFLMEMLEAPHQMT
How it was run: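 Measures exogenous chimeric NR-GAL4 activity in transfected HepG2 liver cells after 24 h of dosing. Induced reporter mRNA was detected by RT-PCR with capillary electrophoresis, and gain of signal was analysed against DMSO.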

| SMILES | outcome | AC50 |
| --- | --- | --- |
| OC(Cc1ccccc1Cl)(Cn1cncn1)C1(Cl)CC1 (configuration not stated) | inactive | – |
| O=S(=O)(C(Cl)(Cl)Cl)C(Cl)(Cl)Cl | inactive | – |
| CCOP(=S)(OCC)OP(=S)(OCC)OCC | inactive | – |
| O=[N+]([O-])c1ccc(Nc2ccccc2)cc1 | inactive | – |
| Oc1cccc(-c2ccccc2)c1 | inactive | – |
| NC(=O)CCl | inactive | – |
| O=c1oc2ccccc2c(O)c1C(CC(O)c1ccc(-c2ccc(Br)cc2)cc1)c1ccccc1 (configuration not stated) | inactive | – |
| C#CCOC(=O)/C=C(C)/C=C/CC(C)CCCC(C)C (configuration not stated) | – | 14.1 µM (active) |
| CCCCCCCCCCCCN(C)C | inactive | – |
| CCOC(=O)CCN(SN(C)C(=O)Oc1cccc2c1OC(C)(C)C2)C(C)C | inactive | – |
| Cc1ccccc1OP(=O)(Oc1ccccc1C)Oc1ccccc1C | inactive | – |
| O=S(=O)(c1ccc(Cl)cc1)c1cc(Cl)c(Cl)cc1Cl | inactive | – |
| N#CCCC(Br)(C#N)CBr (configuration not stated) | inactive | – |
| CCOC(=O)CC(=O)CCl | inactive | – |
| O=C1C=CC(=O)c2ccccc21 | inactive | – |
| Oc1ccc(Cc2ccc(O)cc2)cc1 | inactive | – |
| CC(C=O)Cc1ccc2c(c1)OCO2 (configuration not stated) | inactive | – |
| Nc1c(Oc2ccccc2)cc(O)c2c1C(=O)c1ccccc1C2=O | inactive | – |
| CC(C)(C)c1cc([N+](=O)[O-])cc(C(C)(C)C)c1O | – | 26.7 µM (active) |
| [Cl][Sn]([c]1ccccc1)([c]1ccccc1)[c]1ccccc1 | – | 0.233 µM (active) |
| CC1(C)[C@H](C(=O)O[C@H](C#N)c2cccc(Oc3ccccc3)c2)[C@@H]1/C=C(\Cl)C(F)(F)F | inactive | – |
| Cc1ccc(OP(=O)(Oc2ccc(C)cc2C)Oc2ccc(C)cc2C)c(C)c1 | inactive | – |
